Screens: PubChem, National Center for Advancing Translational Sciences (NCATS)
D2 ag-1 – activates the human D2 dopamine receptor | HEK293 T-REx D2 cells, calcium flux agonist mode | activation, % at 2 µM | 340,000 tested, 0.53% active | AID 485358;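 active = activation over 3 SD above normal in the single-dose calcium agonist read, cut at about 30% in these data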; note: 0% is about no effect
Target sequence (P14416 whole entry, looked up): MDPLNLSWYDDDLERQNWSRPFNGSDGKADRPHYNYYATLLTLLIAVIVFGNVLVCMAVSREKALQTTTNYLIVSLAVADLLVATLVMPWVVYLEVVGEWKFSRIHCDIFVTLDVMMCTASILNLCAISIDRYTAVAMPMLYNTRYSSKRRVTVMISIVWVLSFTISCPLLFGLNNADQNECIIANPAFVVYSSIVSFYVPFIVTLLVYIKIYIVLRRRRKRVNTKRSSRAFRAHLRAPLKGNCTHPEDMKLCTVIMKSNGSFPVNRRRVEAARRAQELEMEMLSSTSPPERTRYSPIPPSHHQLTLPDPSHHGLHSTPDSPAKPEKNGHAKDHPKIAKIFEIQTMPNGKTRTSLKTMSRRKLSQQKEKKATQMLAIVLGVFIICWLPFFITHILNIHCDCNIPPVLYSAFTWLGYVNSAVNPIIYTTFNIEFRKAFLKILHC
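Calcium-flux readout, 1 cycle/sec over 180 s following compound pin transfer, in inducible HEK293 Trex D2 cells (force-coupled); dopamine controls included. Positive calcium responses during this window marked compounds as potential agonists.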
D2 PAM-1 – positive allosteric modulators of human D2 dopamine receptor; DiscoveRx D2 beta-arrestin cells, luminescence, 90 min; 100% = 57 uM dopamine signal; 360,000 tested, 0.23% active; potentiation, % (test concentration not listed); P14416; AID 624464; in the data active = potentiation above about 50%; inconclusive = mostly about 30% to 49%
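D2 cells co-treated with compound plus 50 nM dopamine (EC20) for 90 min at 37 deg C to detect potentiation. Beta-arrestin recruitment was read as enzyme-fragment luminescence after 1 h at ambient temperature. Full response was set by 57 uM dopamine.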
D2 ag-2 – activates the human D2 dopamine receptor | P14416 | DiscoveRx PathHunter D2 beta-arrestin, luminescence, 90 min; 100% = 57 uM dopamine signal | activation, % (test concentration not listed) | 360,000 tested, 0.084% active; in the data active = activation above about 40%; inconclusive = between about 15% and that limit
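DiscoveRx PathHunter D2 beta-arrestin cells (2,100/well) attached overnight, then compound-stimulated 90 min at 37 C in HBSS/10 mM HEPES/0.1% Tween-20 buffer; beta-galactosidase complementation read by luminescence after 1 h at ambient temperature. Dopamine 57 uM final (EC100) as control.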
D2 PAM-2 – D2 dopamine receptor (human) potentiation; P14416; HEK293 T-REx D2, calcium flux, EC20 dopamine potentiation; potentiation, % at 10 µM; 340,000 tested, 0.34% active;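 active = potentiation over 3 SD above the plate norm, cut at about 30% in these data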; note: 0% is about no effect
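Potentiation of an EC20 dopamine calcium response is measured in a force-coupled, tetracycline-inducible Hek293 Trex D2 line. Compound-only kinetic reads over 180 s flag agonists before dopamine addition.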
D2 antagonist – antagonists of human D2 dopamine receptor | inhibition, % at 10 µM | HEK293 TREx D2 cells, calcium flux, dopamine EC80 | P14416 | 340,000 tested, 2% active; in the data active = inhibition above about 30%; inactive = below that, where a call was filed; note: 0% is about no effect
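Inhibition of EC80 dopamine-driven calcium flux, recorded kinetically, defines activity here; cells are a tetracycline-induced HEK293 T-REx line expressing force-coupled D2.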
D3 arrestin ag – confirmation of human D3 dopamine receptor agonists, beta-arrestin; shares compounds with D2 ag-1; 2,300 tested, 4% active; DiscoveRx D3 beta-arrestin cells, luminescence, 90 min; AID 720506; Potency, µM (titrated, usually from 76.9 µM), for the others: at the highest dose activation, hits mostly activators;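 note: potency is the fitted concentration of half-maximal effect; 100% = dopamine control response; nearly all actives have a fitted effect of over 70% in size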
D2 ag-3 – D2 receptor agonism, beta-arrestin counterscreen | shares compounds with D2 ag-1 | DiscoveRx PathHunter D2 beta-arrestin, luminescence, 90 min; response scale: percent relative to full dopamine signal | Potency, µM (highest dose often 76.9 µM), for the others: at the top dose activation, actives largely listed as activators | 2,300 tested, 5.9% active | AID 720507; note: potency is the fitted concentration of half-maximal effect; % of control where 0% means no effect; nearly all actives have a fitted effect of over 70% in size
The depositor's hits bear a star; ? = inconclusive; · = no result given. Only some compounds are listed: those with a hit (about 2.4% of all), similar ones and a draw of the others. Unless noted, calls come from the whole dose curve; as a rule, active = well fitted activation curve with a large enough effect; inconclusive = small, poorly fitted or top-dose-only effect; inactive = flat fitted curve, though single readings scatter.

SMILES	D2 ag-1	D2 PAM-1	D2 ag-2	D2 PAM-2	D2 antagonist	D3 arrestin ag	D2 ag-3
O=C(c1sccc1Cl)N1CCN(Cc2ccc3c(c2)OCO3)CC1	49.7*	-14.8	4.6	-25.2	66.6*	-6.6%	3.1%
COc1ccc(S(=O)(=O)Nc2ccc(N3CCOCC3)cc2)cc1[N+](=O)[O-]	-0.6	3.7	2.1	0.7	2.4	·	·
CC(C)(O)C#Cc1ccc(CN2CCN(C3CCCCC3)C(CCO)C2)s1 (configuration not stated)	41.8*	-11.5	-1.3	-9.9	-7.0	-14.9%	2.1%
CCOC(=O)C1CCN(Cc2cnc(Oc3ccc(N)cc3)s2)CC1	76.2*	17.4	?	-31.1	67.1*	2.7%	?
COc1ccccc1-c1oc2ccccc2c1-c1ccc2cc[nH]c2c1	-0.1	-2.9	4.1	15.7	-4.7	1.3%	2.8%
CCOc1cc(C)c(Cl)cc1S(=O)(=O)NCCOC	58.9*	-4.0	-1.1	-17.9	32.3*	-7.8%	-3.2%
O=C(NCC(=O)N1CC=C(c2ccccc2)CC1)c1ccco1	-0.2	-14.3	5.5	-0.1	0.2	·	·
OC(COc1ccccc1)CN1CCN(c2ccccc2)CC1 (configuration not stated)	·	-43.0	1.7	·	·	·	·
CCn1c2ccc(C)cc2c2n[nH]c(=S)nc21	-2.3	-25.7	-5.5	3.5	-4.6	6.8%	-8.2%
O=C(c1[nH]nc2c1CCc1ccccc1-2)N1CCN(Cc2ccc3c(c2)OCO3)CC1	0.0	-23.0	?	-15.2	70.5*	2.3%	?
COc1ccc(CC(=O)Nc2ccc(S(=O)(=O)NC(C)C)cc2)cc1	·	-4.2	2.5	·	·	22.4%	10.6%
CCn1cc(C(=O)OCC(=O)Nc2cccc(C(C)=O)c2)c(=O)c2ccc(C)nc21	-0.1	·	·	13.1	·	·	·
CCOC(=O)C1(CCOc2ccccc2)CCN(CCCn2cccn2)CC1	57.0*	-13.2	1.8	-21.4	76.8*	8.0%	18.4%
CC(/C=C/c1ccccc1)=N\NC(=S)NC(C)C	31.2*	-22.5	-9.0	-17.2	2.3	-3.8%	-5.8%
CC(NCC(O)COc1ccccc1)C1COc2ccccc2O1 (configuration not stated)	65.3*	-9.7	?	-28.0	64.1*	8.4%	14.8%
Cc1cc(C(=O)N2CCN(C/C=C/c3ccccc3)CC2)no1	1.1	-9.1	0.3	1.0	5.5	·	·
Cc1ccc2c(c1)[nH]c1c(=O)n(Cc3ccco3)cnc12	33.2*	1.7	-1.4	-16.7	18.4	1.4%	0.0%
CC1(C)Cc2cccc(OCC(O)CN3CCN(c4ccccn4)CC3)c2O1 (configuration not stated)	72.3*	-4.0	?	-25.3	60.3*	?	?
COc1ccc(/C=C2\CCCC(C(=O)C(F)(F)F)=C2O)cc1	-0.1	-10.8	-1.6	17.4	19.6	·	·
COc1ccc(-n2c(-c3ccco3)nc3c(cnn3-c3ccccc3Cl)c2=O)cc1	0.9	·	·	4.3	·	·	·
Cc1nn(-c2ccc(C(=O)N3CCN(S(=O)(=O)c4ccccc4C(F)(F)F)CC3)cc2)c(C)c1Cl	74.3*	3.5	?	-34.9	56.3*	0.794µM*	31.6µM*
CN(C(=O)c1cc(-c2cccs2)nn1-c1ccccc1)C1CCS(=O)(=O)C1 (configuration not stated)	·	1.2	-2.7	·	·	·	·
Cc1ccc(NC(=S)NC(NC(=O)c2ccco2)C(Cl)(Cl)Cl)cc1 (configuration not stated)	0.7	-16.4	-0.4	-1.8	-3.4	·	·
OCCC1CN(CCCc2ccccc2)CCN1Cc1ccccc1 (configuration not stated)	57.3*	-12.4	-1.3	-28.6	40.2*	-2.0%	1.0%
CCCCN1CCNC[C@@H]1Cc1ccccc1	0.2	-11.2	-4.7	-10.7	2.3	·	·
SMILES	D2 ag-1	D2 PAM-1	D2 ag-2	D2 PAM-2	D2 antagonist	D3 arrestin ag	D2 ag-3
CN(C)S(=O)(=O)c1ccc(NC(=O)/C=C/c2ccccc2Cl)cc1	13.9	-12.6	?	18.1	13.1	?	15.2%
CCCCOc1ccc(CNC(=O)C2COc3ccc(OC)cc3C2)cc1 (configuration not stated)	0.1	·	·	1.4	·	·	·
COc1ccc(CCC(=O)OCC(=O)N2CCN(S(=O)(=O)c3ccc(C)cc3C)CC2)cc1	0.1	-34.6	-6.9	6.4	16.4	2.4%	-1.0%
O=C(c1ccc(Br)o1)N1CCN(Cc2ccc3c(c2)OCO3)CC1	70.0*	-13.7	2.0	-23.0	58.4*	-4.0%	10.1%
COc1cc(OC)c2c(-c3ccccc3)cc(=O)oc2c1C(CCN1CCN(c2ccccc2)CC1)c1ccc(N(C)C)cc1 (configuration not stated)	·	-19.5	3.6	·	·	-6.3%	19.2%
CN(CCNC(=O)C1CCN(S(=O)(=O)N2CCOCC2)CC1)CCc1ccccc1	55.1*	-25.8	2.9	-17.7	28.1	6.9%	4.5%
Cc1cc(NC(=O)CCC(=O)N(Cc2ccco2)C2(C(=O)NC3CCCC3)CCCCC2)no1	0.1	-9.6	-9.0	1.1	5.0	·	·
O=C(NNC(=O)c1ccncc1)Nc1cccc(C(F)(F)F)c1	0.0	-2.6	-0.9	-2.9	3.2	·	·
CN1C/C(=C\c2ccc(N3CCOCC3)cc2)C(=O)/C(=C/c2ccc(N3CCOCC3)cc2)C1	25.2	-12.4	-3.8	5.8	0.1	-0.4%	-5.2%
CCCCC(=O)Nc1ccc2c(c1)nc(CCN1CCN(c3ccccn3)CC1)n2C	66.7*	-5.2	13.7	-23.8	51.0*	?	?
Cc1cccc(C)c1OCC(O)CN1CCN(c2ccccn2)CC1 (configuration not stated)	76.6*	?	?	-19.5	77.5*	0.199µM*	5.01µM*
CC(Sc1nc2ccccc2[nH]1)C(=O)Nc1ccc2c(c1)OCCO2 (configuration not stated)	0.5	-16.4	-2.4	-8.4	65.8*	-11.8%	-4.9%
Clc1ccc(-n2ncc3c(NCc4ccco4)ncnc32)cc1	-2.2	6.4	1.2	-9.0	-21.8	3.6%	2.7%
Nc1cc(=O)nc(SCC(=O)N2CCN(c3ccccc3)CC2)n1-c1ccc(F)cc1	27.8	-5.6	0.3	-4.8	-19.0	-20.8%	-1.2%
CC(CCc1ccccc1)NCC#N (configuration not stated)	56.7*	-7.8	8.3	-17.4	33.6*	8.0%	6.5%
